From PubChem BioAssay (NCATS)
A number with no mark means an inactive call. Calls of active or inactive are those of the source. The call rests on the fitted dose curve; in most records, active means well fitted curve in the direction sought with a large enough effect; inconclusive means small, poorly fitted or top-dose-only effect, or another doubt; inactive means no such curve, though single readings can be large or run the other way.

Target: alpha-glucosidase (Oryza sativa, rice) (UniProt Q653V4)
Assay: Counterscreen for Glucocerebrosidase Inhibitors: qHTS Assay for Rice alpha-Glucosidase at pH 5.0 (AID 997);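 further: 0% = full activity with enzyme and -100% = basal without enzyme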
Settings: rice alpha-glucosidase enzyme activity; series mostly up to 76.9 µM; activity change, negative = inhibition: at the top concentration
Source text: NIH Chemical Genomics Center [NCGC]
NIH Molecular Libraries Screening Centers Network [MLSCN]
PI Name: Zheng, Wei [NIH]
Alpha-glucosidase is responsible for hydrolysis of terminal, non-reducing 1,4-linked alpha-D-glucose residues with release of alpha-D-glucose. It is a lysosomal hydrolase that is required for the degradation of a small percentage (1-3%) of cellular glycogen in human. Deficiency of this enzyme results in glycogen-storage disease type II (GSDII), also referred to as Pompe disease, an autosomal recessive disorder. Structurally normal glycogen is accumulated in lysosomes and cytoplasm in affected patients, primarily in muscle tissues. Excessive glycogen storage within lysosomes may interrupt normal functioning of other organelles and leads to cellular injury. In turn, this leads to enlargement and dysfunction of the entire organ involved (eg, cardiomyopathy and muscle weakness).
It has reported that the improper folding and trafficking of alpha-glucosidase resulted from the genetic mutations may account for a significant number of Prope patients. […] We optimized this alpha-glucosidase assay in 1536-well plate format for identifying the novel small molecule inhibitors with the structures other than the sugar analogs in order to develop the new pharmacological chaperones.
NCGC Assay Protocol Summary:
This is a fluorogenic enzyme assay with 4-methylumbelliferyl-alpha-D-pyranoside as the substrate and rice alpha-glucosidase as the enzyme preparation. Upon the hydrolysis of this fluorogenic substrate, the resulting product, 1. 4-methyllumbelliferone, can be excited at 365 nm and emits at 440 nm which can be detected by a standard fluorescence plate reader. Data were normalized to the controls for basal activity (without enzyme) and 100% activity (with enzyme). In the AC50 values were determined from concentration-response data modeled with the standard Hill equation.
Assay buffer: 50 mM citric acid, 0.005% Tween-20, pH 5.0. (pH 5.0 is an optimal condition for this enzyme assay)
1536-well assay protocol for the human alpha-glucosidase:
(1) Add 2 ul/well of enzyme (4 nM final)
(2) Add 23 nL compounds in DMSO solution. The final titration was 0.7 nM to 77 uM.
(3) Add 1 ul of substrate (400 uM final)
(4) Incubate at room temperature for 20 min.
(5) Add 2 ul stop solution (1M NaOH and 1M Glycine mixture, pH 10)
(6) Detect the assay plate in a ViewLux plate reader (PerkinElmer) with Ex=365 nm and Em=440nm.
Keywords: Alpha-glucosidase, Prope Disease, pharmacological chaperone, chaperone therapy, high throughput screening, alpha-glucosidase inhibitor, MLSMR, MLSCN, NIH Roadmap, qHTS and NCGC

| SMILES | activity change, negative = inhibition [%] | outcome |
| --- | --- | --- |
| CCCn1c(C)c(C(=O)c2ccc3ccccc3c2)c2ccccc21 | -6.5 | – |
| CC(C)NP(=O)(NC(C)C)OP(=O)(NC(C)C)NC(C)C | -1.57 | – |
| CN1CCc2cc(O)cc3c2[C@H]1Cc1ccc(O)c(O)c1-3 | -3.23 | – |
| NCCc1ccc(S(=O)(=O)F)cc1 | 1.71 | – |
| Clc1ccc(N2C[C@H]3CC[C@@H](C2)N3)nn1 | -1.57 | – |
| NCCCP(=O)(O)O | -1.18 | – |
| C[N+]1(C)[C@@H]2CC[C@H]1CC(OC(=O)c1c[nH]c3ccccc13)C2 (stereo not given in full) | -2.86 | – |
| NC(N)=NOCC[C@H](N)C(=O)O | 2.44 | – |
| CCCN(CCC)C1Cc2cc(OC)c(OC)cc2C1 | -1.8 | – |
| CN(N=O)c1ccc(O)c(O)c1 | -7.44 | – |
| C[N+](C)(C)CC#CCN1CCCC1=O | -0.295 | – |
| CCCn1c(=O)c2[nH]c(C3CCCC3)nc2n(CCCOC(=O)c2ccc(S(=O)(=O)F)cc2)c1=O | -2.85 | – |
| O=P(O)(O)C(Cl)(Cl)P(=O)(O)O | -1.89 | – |
| N#CC(C#N)=Cc1cc(O)c(O)c(O)c1 | 0.466 | – |
| Clc1cc(I)cc(Cl)c1NC1=NCCN1 | -2.75 | – |
| O=c1c2ccccc2[se]n1-c1ccccc1 | -2.99 | – |
| NNC(N)=O | -1.71 | – |
| NC(=O)c1cc(N2CC2)c([N+](=O)[O-])cc1[N+](=O)[O-] | -5.65 | – |
| O=C1C=CC(=O)C=C1 | -3.6 | – |
| C[N+](C)(C)CC#CCOC(=O)Nc1cccc(Cl)c1 | -1.96 | – |

| SMILES | activity change, negative = inhibition [%] | outcome |
| --- | --- | --- |
| c1ccc2c(c1)[I+]c1ccccc1-2 | -0.845 | – |
| O=S1(=O)N(CCN2CC=C(c3c[nH]c4cc(F)ccc34)CC2)c2cccc3c2N1CCC3 | -9.98 | – |
| CCS(=O)(=O)Nc1cccc(C(=C2CCCCC2)c2cnc[nH]2)c1 | -0.37 | – |
| Nc1ccc(CCN2CCN(c3cccc(C(F)(F)F)c3)CC2)cc1 | -4.94 | – |
| CCCN(CCC)CCc1c[nH]c2ccc(C(N)=O)cc12 | 0.0353 | – |
| C[N+]1(C)CCN(c2ccccc2)CC1 | -1.39 | – |
| C[C@@H]1O[C@H](C[N+](C)(C)C)CS1 | -1.86 | – |
| CC(=O)NBr | -2.66 | – |
| CCCN(CCC)[C@@H]1CCc2cccc(O)c2C1 | – | inactive |
| CCCN(CCC)CCc1ccc(O)c(O)c1 | -0.537 | – |
| C[C@H](N)CN1CCc2ccc(Br)cc21 | -5.46 | – |
| OCc1cnc[nH]1 | -0.944 | – |
| c1ccc2c(N3CCNCC3)cccc2c1 | -3.37 | – |
| NC(=O)COc1c(F)cc(SCCNS(=O)(=O)c2ccccc2)cc1F | 2.09 | – |
| COc1ccc2[nH]cc(CCN)c2c1 | -0.793 | – |
| c1ccc2cc(CC3=NCCN3)ccc2c1 | -1.38 | – |
| COc1ccc2c(c1)/C(=C/c1cnc[nH]1)C(=O)N2 | -8.17 | – |
| CC(C)(C)c1cc(C=C(C#N)C#N)cc(C(C)(C)C)c1O | -8.24 | – |
| NC(=O)CI | -8.69 | – |
| COc1ccc2[nH]c3c(c2c1)CCNC3 | -3.93 | – |
